CRFR2-BP ag: agonists of CRF-BP/CRF-R2 complex, primary screen, cell-based, HEK293, calcium dye fluorescence, uHTS. calcium dye fluorescence (FLIPR); percent of saturating CRF peptide response. CRF-binding protein / CRF receptor 2 complex (human). activation, % at 13.2 µM. 350,000 compounds, 0.46% hits;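 active = activation of at least 50%, plus an integration ratio under a set limit after plate pattern correction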;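 also: plate controls were neutral control wells without compound for no effect and CRF at EC100 for full effect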
MEKK2mut PB1 HTS: MEK5 binding signal on mutant MEKK2 PB1, primary screen, biochemical, multiplex bead flow cytometry, Alexa488-MEK5; Alexa488-MEK5 binding to MEKK2 mutant; percent response, % at 10 µM; 290,000 compounds, 0.35% hits; in the data active = percent response above about 24%, passing the limit was not always enough
CRFR2-BP antag: antagonists of CRF-BP/CRF-R2 complex, primary screen, cell-based, HEK293, calcium dye fluorescence, uHTS; CRF-induced calcium fluorescence; inhibition, % at 11.8 µM; 350,000 compounds, 0.59% hits;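 active = inhibition of the ligand-induced calcium signal above about 50% at the single tested concentration, limit read from the data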
MEKK2 WT-MEK5: modulators of MEK5 binding to wildtype MEKK2, primary screen, biochemical, multiplex bead flow cytometry, Alexa488-MEK5; binding response (% of control), % at 10 µM; 290,000 compounds, 1.1% hits; Mitogen-activated protein kinase kinase kinase 2 (Homo sapiens), Q9Y2U5; Alexa488-MEK5 binding to MEKK2 WT; actives lie on both sides; in the data active = binding response below about 67% or above about 130%
MEKK3 PB1 HTS: modulators of MEKK3-MEK5 PB1 binding, primary screen, biochemical, wildtype MEKK3, multiplex bead flow cytometry, Alexa488-MEK5. bead-based flow cytometry, Alexa488-MEK5 binding to MEKK3; actives lie on both sides; 0 = blocked by unlabeled MEK5, 100 = vehicle. binding response (% of control), % at 10 µM. 290,000 compounds, 1.4% hits. AID 1529, 2009;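 active = binding response more than 3 SD above or below the average of its plate-row segment, actives on both sides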;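 also: Alexa488 bead fluorescence after subtracting the streptavidin-only scavenger bead signal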
ABCB6 inh 2: ABCB6 transporter inhibitors, primary screen, K562-ABCB6 cells, flow cytometry, MLPCN library; ATP-binding cassette sub-family B member 6 (Homo sapiens), Q9NP58; K562-ABCB6 porphyrin accumulation, 1 h; hits give low values; fluorescence ratio to DMSO, % at 10 µM; 360,000 compounds, 0.19% hits; AID 602162, 2011;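 active = fluorescence ratio to DMSO below 75%, the collection mean minus 3 SD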;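 also: signal is porphyrin accumulated inside mitochondria; 100% equals median channel fluorescence of DMSO control wells; lower ratio means ABCB6 inhibition with less porphyrin fluorescence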
Target sequence (Q9NP58 whole entry, looked up): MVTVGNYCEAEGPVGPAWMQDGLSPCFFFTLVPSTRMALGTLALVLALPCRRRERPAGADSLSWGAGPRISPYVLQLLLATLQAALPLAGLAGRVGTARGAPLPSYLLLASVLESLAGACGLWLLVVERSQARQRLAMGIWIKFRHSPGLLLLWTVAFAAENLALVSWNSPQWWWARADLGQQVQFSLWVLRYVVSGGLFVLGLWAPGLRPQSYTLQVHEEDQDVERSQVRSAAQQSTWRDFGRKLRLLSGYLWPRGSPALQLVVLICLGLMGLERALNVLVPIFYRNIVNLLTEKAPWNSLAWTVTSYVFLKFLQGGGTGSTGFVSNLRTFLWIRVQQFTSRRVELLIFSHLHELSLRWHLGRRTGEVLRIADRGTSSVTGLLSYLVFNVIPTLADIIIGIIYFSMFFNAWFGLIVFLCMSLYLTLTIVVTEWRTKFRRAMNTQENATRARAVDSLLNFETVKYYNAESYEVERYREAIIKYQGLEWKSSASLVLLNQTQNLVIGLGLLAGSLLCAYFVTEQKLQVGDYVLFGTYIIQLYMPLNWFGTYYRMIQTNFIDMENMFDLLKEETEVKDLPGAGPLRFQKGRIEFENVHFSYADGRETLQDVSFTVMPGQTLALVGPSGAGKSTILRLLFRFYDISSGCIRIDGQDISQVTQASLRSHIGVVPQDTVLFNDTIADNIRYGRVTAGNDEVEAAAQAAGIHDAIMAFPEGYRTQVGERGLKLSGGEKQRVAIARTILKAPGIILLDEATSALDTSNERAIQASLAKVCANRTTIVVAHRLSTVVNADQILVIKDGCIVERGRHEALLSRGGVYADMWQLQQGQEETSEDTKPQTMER
MEKK2wt confirm: modulators of MEK5 binding to wildtype MEKK2, confirmation, biochemical, single concentration, multiplex bead flow cytometry; shares compounds with MEKK3 PB1 HTS; Alexa488-MEK5 binding to MEKK2 WT; actives lie on both sides; binding response (% of control), % at 10 µM; 5,900 compounds, 2.4% hits; in the data active = binding response below about 16% or above about 210%; inactive = in between
MEKK2mut-MEK5: mutant MEKK2 PB1-MEK5 binding signal retest – biochemical, single concentration, multiplex bead flow cytometry, confirmation; shares compounds with MEKK3 PB1 HTS; 5,900 compounds, 2% hits; AID 1893, 2009; percent response, % at 10 µM; Alexa488-MEK5 binding to MEKK2 mutant; in the data active = percent response mostly above about 71%, no sharp cut-off; inactive = mostly below about 38%;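 also: higher means compound restores mutant binding toward wildtype level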
MEKK3-MEK5 inh: MEKK3 wild-type PB1 binding to MEK5, inhibitors, confirmation, biochemical, bead multiplex flow cytometry, single concentration, wildtype; shares compounds with MEKK3 PB1 HTS; binding response (% of control), % at 10 µM; Alexa488-MEK5 binding to MEKK3; hits give low values; 5,900 compounds, 1.8% hits;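 active = binding response below 72% of control, or above a set upper limit, though filed actives all read lower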;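 also: 100% = DMSO only wells and 0% = binding blocked by excess unlabeled MEK5; lower values mean stronger disruption of MEK5 binding to MEKK3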
* hit, by the source's call; . = not tested or not shown; [ ] = another dose, or the depositor's remark. Most compounds without a hit are left out; they make up all but 2.9% or so of the library.

SMILES	CRFR2-BP ag	MEKK2mut PB1 HTS	CRFR2-BP antag	MEKK2 WT-MEK5	MEKK3 PB1 HTS	ABCB6 inh 2	MEKK2wt confirm	MEKK2mut-MEK5	MEKK3-MEK5 inh
C/C(=C/C(=O)N1CCc2ccccc21)C(=O)O	1	4	20	117	145*	100	98	2	101
Cc1ccccc1COc1ccc(/C=C(\C#N)C(N)=O)cc1	-2	-12	-15	88	92	99	.	.	.
Nc1ccn([C@@H]2O[C@H](CNCc3cccc4c3sc3ccccc34)[C@@H](O)[C@H]2O)c(=O)n1	11	.	5	.	.	98	.	.	.
COc1ccc(/C=N/NC(=O)c2ccc3c(c2)OCCO3)cc1[N+](=O)[O-]	1	-4	21	88	95	101	.	.	.
CC(C)(C)CC(=O)N1CCN(c2ccc(S(=O)(=O)N3CCOCC3)cc2[N+](=O)[O-])CC1	-1	.	2	.	.	99	.	.	.
Cc1ccc2nc(N(CCCN(C)C)C(=O)CCc3ccccc3)sc2c1	13	5	-58	137	139*	97	139	12	102
S=C(Nc1ccc(Br)cc1)N1CCCC1	6	0	15	113	131*	102	102	-4	102
CCc1ccc(NC(=O)C(C)Sc2nc(-c3ccco3)c(C#N)c(=O)[nH]2)cc1 (stereo not given)	3	2	5	99	101	109	.	.	.
COc1cc(/C=N/N2C(=O)CSC2=S)ccc1O	-2	-5	6	91	98	109	.	.	.
COCCCNC(=O)C1C2C=CC3(CN(Cc4ccc(C)cc4)C(=O)C13)O2 (stereo not given)	0	9	-5	109	105	100	.	.	.
COc1ccc(C2c3ccc4ccccc4c3Oc3ncn(CCCN(C)C)c(=N)c32)cc1 (stereo not given)	1	51*	-16	202*	111	108	198	55	100
N#C/C(=C/c1ccc(N2CCCCCC2)o1)c1cccc(F)c1	2	6	9	103	103	127	.	.	.
O=C(O)CC(NC(=O)C12CC3CC(CC(C3)C1)C2)c1cccc([N+](=O)[O-])c1 (stereo not given)	-2	-4	8	90	93	95	.	.	.
ON=C1c2cc(OCCN3CCCCC3)ccc2-c2ccc(OCCN3CCCCC3)cc21	-1	31*	9	232*	117	96	180	48	105
CCN(CC)c1c2c(c(C#N)c3nc4ccccc4n13)CCC2	-1	1	17	105	69*[inhibitor]	83	103	6	103
O=c1[nH]c(=S)[nH]c2c1C(c1cc([N+](=O)[O-])c(N3CCOCC3)cc1N1CCOCC1)O2 (stereo not given)	-1	5	14	125	142*	93	96	-2	99
COc1ccc(C2CC2C(C)=O)cc1 (stereo not given)	3	5	-4	121	134*	100	98	0	102
CN(C)CCCN(C(=O)c1ccc2c(c1)CCCC2)c1nc2ccc(Cl)cc2s1	21	78*	-191	196*	107	101	221*	62	107
